Assay in all cases: NCI-60 one-dose screen, 48 h (100 = growth as untreated, 0 = no growth, -100 = all killed)
One experiment has as its system SK-MEL-2 melanoma. The settings on record: 10 µM unless noted.
For the next experiment, the system named is EKVX NSCLC. Conditions: 10 µM unless noted.
Another experiment concerns SN12C renal. The settings on record: 10 µM unless noted.
Another experiment relates to UO-31 renal. Conditions: 10 µM unless noted.
Another experiment relates to TK-10 renal. The settings on record: 10 µM unless noted.
A further experiment has as its system ACHN renal. Conditions: 10 µM unless noted.
The next experiment has as its system CAKI-1 renal. The settings on record: 10 µM unless noted.
The test system of the next experiment is A498 renal. The settings on record: 10 µM unless noted.
The next experiment has as its system CCRF-CEM leukemia. The settings on record: 10 µM unless noted.
The subject of another experiment is MOLT-4 leukemia. Conditions: 10 µM unless noted.
The next experiment deals with SR leukemia. Conditions: 10 µM unless noted.
The next experiment deals with RPMI-8226 leukemia. Conditions: 10 µM unless noted.
The next experiment concerns OVCAR-8 ovarian. The settings on record: 10 µM unless noted.
The next experiment deals with OVCAR-5 ovarian. Conditions: 10 µM unless noted.
For a further experiment, the system named is OVCAR-4 ovarian. Conditions: 10 µM.
A further experiment deals with SK-OV-3 ovarian. The settings on record: 10 µM unless noted.
A further experiment concerns IGROV1 ovarian. The settings on record: 10 µM unless noted.
In another experiment the test system is OVCAR-3 ovarian. Conditions: 10 µM unless noted.
The next experiment has as its system HS 578T breast. Conditions: 10 µM unless noted.
For a further experiment, the system named is NCI/ADR-RES ovarian. The settings on record: 10 µM unless noted.

The panel holds about 83,000 compounds, 20% with a hit somewhere; the sample as a whole holds those more often.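 Testing used 96-well plates and a 48-hour single-concentration exposure. Example: -40 means 40% of the starting cells died.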 Values without a mark were called inactive. Active and inactive are the calls of the source. The calls were made as follows: active = growth percent below 10; inactive = the rest.

This note sets out measurements from PubChem BioAssay (NCI).

Regarding `CCOC(=O)COc1c(C)cc(SSc2cc(C)c(OCC(=O)OCC)c(C)c2)cc1C`, the growth in the experiment on SK-MEL-2 melanoma is 100%; with EKVX NSCLC it was 107%; with SN12C renal, 102%; with UO-31 renal it was 82.4%; in the experiment on TK-10 renal, 87.5%; in the experiment on ACHN renal, 107%. The growth in the experiment on CAKI-1 renal is 106%; with A498 renal it was 99.8%; with CCRF-CEM leukemia, 82.5%; with MOLT-4 leukemia it was 82.5%; in the experiment on SR leukemia it was 90.9%; in the experiment on RPMI-8226 leukemia, 90.6%. Also, the growth in the experiment on OVCAR-8 ovarian was 102%; in the experiment with OVCAR-5 ovarian, 128%; with OVCAR-4 ovarian, 93.1%; in the experiment with SK-OV-3 ovarian it was 106%; in the experiment on IGROV1 ovarian, 96.5%; with OVCAR-3 ovarian, 107%. The growth in the experiment with HS 578T breast is 122%; with NCI/ADR-RES ovarian it was 110%.
On to `CCOC(=O)c1ccc2nc(-c3c(C)nn(-c4ccccc4)c3N3CCOCC3)[nH]c2c1`, for which the growth is 110% in the experiment with SK-MEL-2 melanoma; 87.5% in the experiment on EKVX NSCLC; 90.9% in the experiment on SN12C renal; 69.1% in the experiment with UO-31 renal; 147% in the experiment on TK-10 renal; 86.2% with ACHN renal. Also, the growth in the experiment on CAKI-1 renal was 78.6%; in the experiment on A498 renal, 70.4%; in the experiment with CCRF-CEM leukemia, 88.8%; in the experiment with MOLT-4 leukemia it was 84.4%; with SR leukemia, 74%; with RPMI-8226 leukemia, 84.4%. Besides, the growth in the experiment with OVCAR-8 ovarian is 93.4%; in the experiment on OVCAR-5 ovarian, 103%; in the experiment with OVCAR-4 ovarian, 87.1%; in the experiment with SK-OV-3 ovarian it was 95.3%; with IGROV1 ovarian, 81.4%; in the experiment on OVCAR-3 ovarian, 93.5%.
Consider `O=C(CSc1nc2ccc([N+](=O)[O-])cc2[nH]1)Nc1ccc(F)c(Cl)c1`, for which the growth in the experiment on SK-MEL-2 melanoma is -7.66% (active); in the experiment on EKVX NSCLC it was 11.1%; in the experiment with SN12C renal it was 3.12% (active); in the experiment with UO-31 renal it was 3.59% (active); in the experiment on TK-10 renal, 25.1%; with ACHN renal it was 16.9%. For the same compound, the growth was 9.26% (active) with CAKI-1 renal; -13.1% (active) with A498 renal; 19% in the experiment with CCRF-CEM leukemia; 5.63% (active) in the experiment on MOLT-4 leukemia; 5.97% (active) in the experiment on SR leukemia; -22.3% (active) in the experiment on RPMI-8226 leukemia. Moreover, the growth was 15.5% in the experiment on OVCAR-8 ovarian; 50.9% in the experiment with OVCAR-5 ovarian; 2.64% (active) with OVCAR-4 ovarian; 21.4% in the experiment on SK-OV-3 ovarian; 36.1% in the experiment with IGROV1 ovarian; 16.5% in the experiment with OVCAR-3 ovarian. Further, the growth was 20.3% in the experiment with HS 578T breast and 22.4% in the experiment with NCI/ADR-RES ovarian.
As to `CCN(CC)c1cc(N)c(Cc2c(N)cc(N(CC)CC)cc2Cl)c(Cl)c1`, the growth in the experiment on SK-MEL-2 melanoma is 41.6%; with EKVX NSCLC it was 31.9%; in the experiment on SN12C renal, 21.8%; with UO-31 renal it was 68.5%; in the experiment with TK-10 renal, 82.1%; in the experiment with ACHN renal, 80.2%. Further, the growth in the experiment on CAKI-1 renal is 65.7%; with A498 renal, 76.7%; in the experiment on CCRF-CEM leukemia, 51.5%; with MOLT-4 leukemia it was 40.8%; in the experiment on SR leukemia, 34.8%; in the experiment with RPMI-8226 leukemia, 3.27% (active). Moreover, the growth in the experiment on OVCAR-8 ovarian is 37.3%; in the experiment with OVCAR-5 ovarian, 92.3%; in the experiment with OVCAR-4 ovarian, 23.8%; in the experiment with SK-OV-3 ovarian it was 49.8%; in the experiment on IGROV1 ovarian, 54.7%; with OVCAR-3 ovarian, 47.2%. The results for the growth in the experiment with HS 578T breast and in the experiment on NCI/ADR-RES ovarian were 56% and 81.5%, respectively.
In the case of `Nc1nc(N)c2c(n1)NC(c1ccc(F)cc1)C1CCc3ccccc3C1=N2` (configuration not stated), the growth with SK-MEL-2 melanoma was 97.7%; with EKVX NSCLC, 45.3%; in the experiment on SN12C renal, 63.1%; in the experiment with UO-31 renal it was 59.7%; in the experiment on TK-10 renal, 36.3%; in the experiment on ACHN renal it was 49.7%. For the same compound, the growth was 44.8% in the experiment on CAKI-1 renal; 58.1% with A498 renal; 35.9% with CCRF-CEM leukemia; 19.9% with MOLT-4 leukemia; 9.32% (active) with SR leukemia; 42.3% with RPMI-8226 leukemia. Further, the growth with OVCAR-8 ovarian was 70.4%; in the experiment with OVCAR-5 ovarian it was 110%; in the experiment on OVCAR-4 ovarian, 36%; in the experiment with SK-OV-3 ovarian, 63.9%; in the experiment on IGROV1 ovarian, 83.6%; with OVCAR-3 ovarian it was 48.2%. The growth with HS 578T breast was 84.1%; in the experiment with NCI/ADR-RES ovarian, 43.7%.
For `O=C1NC(=O)C(Cc2ccc(OCc3ccc(-c4cc(F)c(F)c(F)c4)cc3)cc2)S1` (configuration not stated), the growth is 94.4% with SK-MEL-2 melanoma; 80.9% in the experiment on EKVX NSCLC; 80.1% with SN12C renal; 64.5% with UO-31 renal; 100% in the experiment with TK-10 renal; 83.9% in the experiment with ACHN renal. Moreover, the growth with CAKI-1 renal is 53.9%; with A498 renal, 95.5%; in the experiment on CCRF-CEM leukemia it was 80.4%; in the experiment with MOLT-4 leukemia, 76.8%; in the experiment with SR leukemia, 83.8%; in the experiment on RPMI-8226 leukemia it was 69%. Moreover, the growth in the experiment on OVCAR-8 ovarian is 90.2%; in the experiment with OVCAR-5 ovarian, 93.4%; in the experiment on OVCAR-4 ovarian, 68.7%; in the experiment with SK-OV-3 ovarian, 87.5%; with IGROV1 ovarian it was 69.3%; in the experiment on OVCAR-3 ovarian it was 88.3%. In addition, the growth in the experiment with HS 578T breast is 83.5%; with NCI/ADR-RES ovarian, 82.1%.
As to `O=S(=O)(NCCCNc1nccc(-c2c(-c3cccc(F)c3)nc3occn23)n1)c1cccc2ccccc12`, the growth in the experiment with SK-MEL-2 melanoma was 47.3%; in the experiment with EKVX NSCLC it was 47.3%; in the experiment on SN12C renal, 43.3%; in the experiment with UO-31 renal, 17.6%; in the experiment with TK-10 renal, 55.6%; with ACHN renal, 29.5%. Further, the growth with CAKI-1 renal was 20.5%; in the experiment on A498 renal it was 28.9%; in the experiment with CCRF-CEM leukemia, 25.9%; in the experiment with MOLT-4 leukemia, 5.16% (active); with SR leukemia, 50.7%; with RPMI-8226 leukemia it was 28.2%. For the same compound, the growth was 42.1% in the experiment on OVCAR-8 ovarian; 66.7% with OVCAR-5 ovarian; 34.6% in the experiment with OVCAR-4 ovarian; 55.6% in the experiment on SK-OV-3 ovarian; 14.4% in the experiment on IGROV1 ovarian; 56.3% in the experiment with OVCAR-3 ovarian. For the same compound, the growth with HS 578T breast was 23.4%; with NCI/ADR-RES ovarian, 48.2%.
Consider `CN(C)CCCNc1nc(-c2cccc(C(Cl)(Cl)Cl)c2)nc(C(Cl)(Cl)Cl)n1`, for which the growth in the experiment with SK-MEL-2 melanoma was 99%; in the experiment on EKVX NSCLC, 104%; in the experiment with SN12C renal, 102%; in the experiment with UO-31 renal, 83.5%; in the experiment on TK-10 renal it was 115%; in the experiment with ACHN renal, 108%. Further, the growth in the experiment with CAKI-1 renal is 98.2%; in the experiment on A498 renal it was 65.9%; in the experiment on CCRF-CEM leukemia, 98.3%; in the experiment on MOLT-4 leukemia, 84.4%; in the experiment on SR leukemia it was 77.8%; in the experiment on RPMI-8226 leukemia, 99.5%. The growth with OVCAR-8 ovarian is 101%; in the experiment with OVCAR-5 ovarian it was 106%; in the experiment on OVCAR-4 ovarian, 107%; in the experiment on SK-OV-3 ovarian, 111%; with IGROV1 ovarian, 94.4%; with OVCAR-3 ovarian, 117%. Besides, the growth with HS 578T breast was 91.8%.
